From PubChem BioAssay AID624297 (National Center for Advancing Translational Sciences (NCATS), 2012)
The campaign covered roughly 340,000 compounds. About 6,200 (1.8%) were called active. Not shown: some 10% with an inconclusive outcome. Shown is part of a subset that was picked to be rich in actives. A number with no mark means an inactive call. The call rests on the fitted dose curve; in most records, active means well fitted activation curve with a large enough effect; inconclusive means small, poorly fitted or top-dose-only effect; inactive means no such curve, though single readings can be large or run the other way.

assay: A quantitative high throughput screen for small molecules that induce DNA re-replication in SW480 colon adenocarcinoma cells.; further: nearly all actives have a fitted effect of over 55% in size; on re-replication activation: % of control where 0% means no effect; details: Hoechst DNA content imaging, 48 h; series mostly up to 46.1 µM; re-replication activation: at the top concentration
Procedure, shortened: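 Image-based read-out: total Hoechst fluorescence of nuclei (405 nm excitation, 500-530 nm emission), with hits raising the fraction of high-intensity nuclei. SW480 colon cells incubated 48 hr with compounds at 37 C.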
Potency means the concentration at half of the fitted maximal effect.

| SMILES | re-replication activation | Potency |
| --- | --- | --- |
| CCN(CC)S(=O)(=O)c1cc(C(=O)Nc2cc(S(=O)(=O)N3CCOCC3)ccc2N2CCCC2)ccc1F | 2.46% |  |
| FC(F)(F)c1nnc2ccc(N3CCN(c4ccccc4)CC3)nn12 | 0.3% |  |
| O=C(COC(=O)c1cccc(Cl)c1)NC(=O)NCc1ccccc1 | -1.83% |  |
| CN(CCc1ccccc1)C(=O)c1cccc(NC(=O)Cc2ccc([N+](=O)[O-])cc2)c1 | -7.8% |  |
| COCC(=O)N(C)[C@H]1C[C@H]2c3cc(Oc4ccccc4C)ccc3CCN2C(=O)[C@H]1[C@H](C)O | -7.86% |  |
| Cc1c(C(=O)N2CCCc3ccccc32)oc2ccccc12 | -0.943% |  |
| COc1ccc(Cn2c(=S)[nH]c3cc(C(=O)NCCCN4CCOCC4)ccc3c2=O)cc1 | -8.9% |  |
| CC(C)CN1CC(C)C(=O)N(c2ccccc2)C1=S (stereo not given) | 0.56% |  |
| Cc1c(C)n(Cc2ccc(Cl)cc2)c2ccc(C(=O)NCCCN3CCOCC3)cc12 |  | 20.6 µM (active) |
| O=C(CN1C(=O)NC(Cc2c[nH]c3ccccc23)C1=O)Nc1ccccc1C(F)(F)F (stereo not given) | -21.5% |  |
| CC(Nc1ccc([N+](=O)[O-])cc1[N+](=O)[O-])c1ccccc1 (stereo not given) | -1.62% |  |
| Cc1ccc(NC(=O)CC(=O)Nc2ccc(C)cc2)cc1 | -5.7% |  |
| Cc1ccc(C(=O)Nc2ccn(C)n2)cc1 |  | 18.4 µM (active) |
| COc1ccccc1CC(=O)Nc1ccc(F)cc1F | 15.1% |  |
| CCCC(O)(c1ccccc1)C(c1ccccc1)c1ccccn1 (stereo not given) | -10.4% |  |
| Oc1ccc(/C=N/NC2=NCCCCC2)c(O)c1 | -5.14% |  |
| Cc1cccc(NC(=O)c2cc([N+](=O)[O-])ccc2N2CCN(C)CC2)c1 | 0.478% |  |
| O=C(Nc1cccc(S(=O)(=O)N2CCOCC2)c1)C12CC3CC(CC(C3)C1)C2 | -3.63% |  |
| COc1ccccc1C1C2=C(COC2=O)Nc2cc3c(cc21)OCO3 (stereo not given) | -28% |  |
| Oc1ccccc1C=NC1CCCCC1N=Cc1ccccc1O (stereo not given) | 0.236% |  |
| Cc1noc(C)c1NC(=O)Nc1ccc2c(c1)C(=O)N([C@H](C)CO)C[C@H](C)[C@@H](CN(C)C(=O)Nc1ccccc1)O2 | -0.626% |  |
| C#CCOCCOCCOCCNc1nc(N2CCN(C(=O)[C@H](CO)n3cc([C@@H](N)C(C)C)nn3)CC2)nc(N2CCN(C(=O)[C@H](CCC(=O)O)n3cc([C@@H](N)[C@H](C)CC)nn3)CC2)n1 | -0.653% |  |

| SMILES | re-replication activation | Potency |
| --- | --- | --- |
| CS(=O)(=O)Nc1ccccc1C(=O)OCC(=O)NC1CC1 | -13.3% |  |
| COc1ccc(C(=O)N/N=C2\CCS(=O)(=O)c3ccc(F)cc32)cc1OC |  | 10.3 µM (active) |
| Cc1cccc(CC2(O)C(=O)Nc3ccccc32)n1 (stereo not given) | -0.661% |  |
| CN1CCN(/N=C/c2ccc(-c3ccc([N+](=O)[O-])cc3)o2)CC1 | -0.483% |  |
| CC1CCCCC12NC(=O)N(CC(=O)N1CCN(c3ccccc3)CC1)C2=O (stereo not given) | -15% |  |
| O=C(/C=C/c1ccc([N+](=O)[O-])o1)NNC(=O)c1ccc(F)cc1 |  | 3.66 µM (active) |
| COc1ccc(Nc2cc(=O)oc3ccccc23)cc1 |  | 5.17 µM (active) |
| Nc1nc(-c2ccccc2)cc(-c2ccccc2)n1 | -20.8% |  |
| O=C(CCC(=O)N1CCN(S(=O)(=O)c2ccc(Cl)cc2)CC1)NCc1cccc(C(F)(F)F)c1 | -18.8% |  |
| CCc1ccc2c(c1)C1(NN=C(c3ccccc3)S1)C(=O)N2 (stereo not given) |  | 10.3 µM (active) |
| CN1CN(C)c2ccc([N+](=O)[O-])c3cccc1c23 | -2.04% |  |
| Oc1ccccc1/C=N/n1c(-c2cccs2)n[nH]c1=S | -3.38% |  |
| CC(=O)Oc1ccc2c(c1)C(=O)c1ccccc1C2=O | -16.9% |  |
| NC(=O)C1(Nc2ccccc2Cl)CCCC1 | 4.75% |  |
| N#Cc1cccc(NC(=O)COC(=O)c2ccccc2C(=O)c2ccc(Cl)c([N+](=O)[O-])c2)c1 | 17.9% |  |
| COC(=O)Cc1csc(Nc2c(C)n(C)n(-c3ccccc3)c2=O)n1 | -10.6% |  |
| CN(C)S(=O)(=O)c1cccc(-c2nn(-c3ccccc3)cc2/C=C2\SC(=S)N(CC(=O)O)C2=O)c1 |  | 16.4 µM (active) |
| Cc1cc(Nc2ccc(Cl)cc2)nc(N2CCOCC2)n1 | -110% |  |
| CCN1CCC2(CC1)N=C(c1ccc(F)cc1)C(=S)N2C(=O)c1ccc(C)cc1 |  | 20.6 µM (active) |
| O=C1c2ccccc2C(=O)N1CCC#Cc1ccc2cc(C3(O)CCCCC3)oc(=O)c2c1 | -6.42% |  |
| Nc1ncnc2c1cnn2C1CC(O)C(CO)O1 (stereo not given) | 0.418% |  |
| CC(C)(C)c1ccc(C(=O)NCC(=O)OCN2C(=O)c3ccccc3C2=O)cc1 | 0.942% |  |

| SMILES | re-replication activation | Potency |
| --- | --- | --- |
| O=c1[nH]c2c(c(=O)n1-c1ccccc1)CCO2 | -5.03% |  |
| COc1ccc(C(C[N+](=O)[O-])n2nc(C)cc2C)cc1 (stereo not given) |  | 5.8 µM (active) |
| O=C(/C=C/c1cccc(C(F)(F)F)c1)N1CCN(c2ccccn2)CC1 |  | 4.61 µM (active) |
| CCn1c(=N)c(S(=O)(=O)c2ccc(F)cc2)cc2c(=O)n3ccccc3nc21 |  | 20.6 µM (active) |
| S=c1[nH]nc(-c2cccs2)n1/N=C/c1cccs1 | -91% |  |
| CC(OC(=O)CNC(=O)c1ccc(Cl)c([N+](=O)[O-])c1)C(=O)NCc1ccco1 (stereo not given) | -91% |  |
| COc1cc(/C=N/NC(=O)CNC(=O)c2ccncc2)ccc1OC(C)=O | 3.75% |  |
| O=C(COC(=O)/C=C/c1ccc(Br)o1)Nc1cccc(S(=O)(=O)N2CCOCC2)c1 | -3.84% |  |
| COc1ccc2[nH]cc(/C=C(/C#N)S(=O)(=O)c3ccccc3)c2c1 | -1% |  |
| CCOC(=O)c1sc(NC(=O)CSc2ncccn2)c(C#N)c1C |  | 7.31 µM (active) |
| COc1ccccc1N(CC(=O)N/N=C(\C)c1ccccc1O)S(=O)(=O)c1ccc(C)cc1 |  | 4.11 µM (active) |
| O=C(CN1C(=O)/C(=C\c2ccccc2F)SC1=S)Nc1nc2ccccc2s1 | -5.4% |  |
| N#CCCN(C(=O)COC(=O)c1ccc2c(c1)OCCO2)c1ccccc1 | -1.2% |  |
| CN(C)c1nc(Nc2ccc(Cl)c(Cl)c2)nc(N(C)C)n1 |  | 23.1 µM (active) |
| CN(C(=O)c1cccc(NC(=O)Cc2cccc(NC(=O)C3CCCN(C(=O)C4CC4)C3)c2)c1)C1CCC1 (stereo not given) | 3.52% [at 9.22 µM] |  |
| COc1ccc(S(=O)(=O)N(C)C[C@H]2Oc3ccc(NS(=O)(=O)c4cccs4)cc3CC(=O)N([C@H](C)CO)C[C@H]2C)cc1 | -2.46% [at 9.22 µM] |  |
| CC(=O)Oc1ccccc1C1=NN(C(C)=O)C(c2ccccc2)C1 (stereo not given) | -16.4% |  |
| CCOc1cccc(/C=N/N2C(=O)CSC2=S)c1O | -0.569% |  |
| O=C(Nc1ccc(O)cc1)c1ccccc1O | -4.02% |  |
| CCCCN1C(=O)/C(=C2/C=CC=CN2C)SC1=S | 3.3% |  |
| C=CC[C@H](CC(=O)N(CCO)Cc1ccccc1)C(=O)N[C@@H](COC(=O)[C@@H](CC=C)Cc1ccc(F)cc1)Cc1ccccc1 | 19.7% |  |
